# Measurements reported in PMC3795721, “Screening for Protein-DNA Interactions by Automatable DNA-Protein Interaction ELISA”.
# Biological target: AT4G31550 (Arabidopsis thaliana, UniProt Q9SV15 228-325)
# Experiment: DPI-ELISA; DPI-ELISA, streptavidin 384-well plate, 1-2 pmol biotinylated dsDNA per well, crude native E. coli extract, anti-His detection; buffer as in Brand et al. [46],; high values mean tight binding
# Conditions: tags: C-terminal His (pET-DEST42); label: 5' biotin on forward strand; dsDNA, one strand shown
# Chain of AT4G31550 (Q9SV15 228-325): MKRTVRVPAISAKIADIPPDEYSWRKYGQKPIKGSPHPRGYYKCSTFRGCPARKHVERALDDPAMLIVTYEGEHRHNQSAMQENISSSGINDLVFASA
row,Sequence,binding signal [absorbance]
1,AAAAAAAATTAGTCTCTTCGTCTCCCAAAA,0.575 ± 0.106
2,AAAAAATATATTTTCAGCTTTAATCTAAAA,0.685 ± 0.106
3,AAAAAATGTGCCCGTGTGTGCTCGCGAAAA,0.73 ± 0.0849
4,AAAAAATCTAGGGGTACCTATTTGGCAAAA,0.675 ± 0.12
5,AAAAAAAGTCTGCGGCTGCAGGGCGGAAAA,1.91 ± 0.368
6,AAAAAACAGTTCGATGTCACCCCCGCAAAA,0.565 ± 0.106
7,AAAAAACCGACCTGCACGTCGCTGCTAAAA,0.505 ± 0.106
8,AAAAAAACTCTAGGTCAATATTATTCAAAA,3.11 ± 0.636
9,AAAAAAGTAGGTGCTGATGCTGGCCGAAAA,0.59 ± 0.0141
10,AAAAAAAACGTCTGGCGGGGTTGAGAAAAA,0.65 ± 0.113
11,AAAAAAATGTTCAAGCTCGATCTACAAAAA,0.63 ± 0.127
12,AAAAAATCGGGCCCCGTTAGCACTCTAAAA,0.665 ± 0.12
13,AAAAAAAGTTTGACCTTGGCGTTCGTAAAA,3.5 ± 0.148
14,AAAAAAGTCTAGTCGTAAAAA,0.595 ± 0.0778
15,AAAAAAGCGGTAGATGCGCAACTGTGAAAA,0.6 ± 0.127
16,AAAAAATTCCCAGCGTATCCGACCCGAAAA,0.535 ± 0.0778
17,AAAAAACACGCCATTGACACTGGTAAAAAA,1.67 ± 0.219
18,AAAAAATTACTCCTAGCCCTCATTCAAAAA,1.36 ± 0.976
19,AAAAAATCTTCTTGTTTCTTATTTCTAAAA,0.625 ± 0.12
20,AAAAAACACAGCATTAGGCTATCGGTAAAA,0.655 ± 0.134
21,AAAAAAGGCGGTCGTAGTTGTGGGAGAAAA,1.14 ± 0.0849
22,AAAAAACTGTGTCCCCGTCCCATCTCAAAA,0.525 ± 0.12
23,AAAAAATTGGTTCTCATTTCTACTTCAAAA,0.57 ± 0.127
24,AAAAAACTACTACCTTTGCCTAAGCGAAAA,0.685 ± 0.0919
